Measured values taken from PubChem BioAssay.
Active and inactive are the calls of the source.

What was measured:
[1] = A549 cell viability effects, profiling panel, calcein-AM fluorescence, 48 h, basal (AID 1162); conditions: higher = more signal
[2] = adipocyte viability effects, profiling panel, cell-based, 3T3-L1 adipocytes, calcein-AM fluorescence, 48 h, basal (AID 1163); conditions: 3T3-L1 adipocytes viability, higher = more signal
[3] = HepG2 cell viability effects, profiling panel, calcein-AM fluorescence, 48 h, basal (AID 1164); conditions: higher = more signal
[4] = MM1S cell viability effects, profiling panel, calcein-AM fluorescence, 48 h, basal (AID 1165); conditions: higher = more signal;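 also: viability of MM1S multiple myeloma cells under basal unstimulated conditions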
[5] = basal RPMI8226 viability, no added stimulus, profiling panel, cell-based, calcein-AM fluorescence, 48 h, PK04 Diversity Set (AID 1166); conditions: RPMI8226 myeloma viability, higher = more signal;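 also: cells grown under basal conditions without added stimulus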
[6] = basal HepG2 mitochondrial membrane potential changes, profiling panel, cell-based, JC-1 fluorescence, 24 h, 100 nL compound (AID 1167); conditions: higher = more signal
[7] = basal 3T3-L1 adipocyte mitochondrial potential changes, profiling panel, cell-based, JC-1 fluorescence, 3T3-L1 adipocytes, 24 h, 100 nL compound (AID 1168); conditions: JC-1 mitochondrial fluorescence, higher = more signal, called active from +8 up or from −8 down
[8] = basal RPMI8226 mitochondrial membrane potential changes, profiling panel, cell-based, JC-1 fluorescence, 24 h, 100 nL compound (AID 1169); conditions: RPMI8226 myeloma, JC-1 mitochondrial potential fluorescence, higher = more signal
[9] = basal MM1S mitochondrial membrane potential changes, profiling panel, cell-based, JC-1 fluorescence, 24 h, 100 nL compound (AID 1170); conditions: higher = more signal
[10] = A549 lung cancer cell viability effects, profiling panel, resazurin fluorescence, 24 h, PK04 Diversity Set (AID 1171); conditions: higher = more signal, called active from +8 up or from −8 down
Also: test concentration not given here.

SMILES | z-score [1] | z-score [2] | z-score [3] | z-score [4] | z-score [5] | z-score [6] | z-score [7] | z-score [8] | z-score [9] | z-score [10]
O=C1N(CCS(=O)(=O)c2ccccc2)Cc2ccccc2C[C@@]12COC(c1ccc(OCCCO)cc1)=N2 | -0.696 | 0.643 | 1.13 | -2.84 | -1.53 | -1.08 | 0.0146 (inactive) | -1.03 | -2.13 | -3.42 (inactive)
COC(=O)[C@@]1(Cc2ccc(OC)cc2)[C@H]2c3cc(C(=O)N(C)C)n(CCF)c3C[C@H]2CN1C(=O)c1ccccc1 | -0.444 | -0.228 | -0.0897 | 0.841 | -0.111 | 1.49 | 0.454 (inactive) | -0.339 | -1.55 | -0.391 (inactive)
CCOC(=O)C[C@H]1[C@H](OC(=O)c2ccccc2-c2ccccc2)[C@@H](NC(=O)c2ccccc2)c2cc(OCCCO)ccc2N1C(=O)Cc1ccc(OC)cc1 | 1.29 | 0.182 | 0.144 | -0.128 | 0.206 | 1.02 | -0.387 (inactive) | -1.04 | 0.277 | 0.995 (inactive)
COCCOC(=O)N1C(=O)[C@@]2(c3cc(C#CCCO)ccc31)[C@H](C(=O)N1CCc3cc(OC)c(OC)cc3C1)[C@H]1C(=O)O[C@H](c3ccccc3)[C@H](c3ccccc3)N1[C@@H]2c1ccc(OCCO)cc1 | 1.31 | 1.05 | 1.15 | 0.214 | 1.23 | -0.495 | 1.21 (inactive) | -0.532 | -0.901 | 0.86 (inactive)
NC(=O)NCC#Cc1ccc2c(c1)[C@]1(C(=O)N2)[C@H](c2ccc(OCCO)cc2)N2[C@H](c3ccccc3)[C@H](c3ccccc3)OC(=O)[C@H]2[C@@H]1C(=O)N1CCCCCCC1 | -0.702 | -0.467 | -0.455 | 0.135 | -1.31 | -1.76 | -1.87 (inactive) | -0.638 | -1.02 | 0.252 (inactive)
CC(C)NC(=O)[C@@H]1c2ccccc2C(=O)N(Cc2cc(C(F)(F)F)cc(C(F)(F)F)c2)[C@H]1c1ccc(CO)cc1 | -0.255 | 0.884 | -0.355 | -1.1 | -1.42 | 0.571 | 0.198 (inactive) | 0.967 | 0.144 | 0.634 (inactive)
COC(=O)[C@H]1N=C(c2ccc(OCCCO)cc2)O[C@H]1c1ccccc1CN=[N+]=[N-] | -0.348 | -0.409 | 0.0036 | -1.95 | -0.35 | -0.393 | 0.957 (inactive) | 0.344 | -0.823 | 2.65 (inactive)
[N-]=[N+]=NCc1ccccc1C[C@@]1(C(=O)NCCN2CCOCC2)N=C(c2ccc(OCCCO)cc2)O[C@@H]1c1ccccc1CN=[N+]=[N-] | -0.628 | 0.671 | -0.399 | -2.59 | -2.77 | 0.787 | 0.0123 (inactive) | -1.06 | -0.797 | -1.13 (inactive)
O=C(O)[C@]1(CCS(=O)(=O)c2ccccc2)N=C(c2ccc(OCCCO)cc2)O[C@@H]1c1ccccc1 | 0.195 | 0.103 | 0.296 | -1.2 | 1.18 | -0.509 | -0.372 (inactive) | -0.928 | 0.0474 | 0.704 (inactive)
O=C(Nc1cc(Br)ccc1C(=O)NCc1cccc(O)c1)c1ccccc1 | -1.71 | -0.318 | -2.25 | -3.11 | -2.49 | 0.386 | 5.49 (inactive) | -0.226 | -1.12 | -0.326 (inactive)
O=C1c2ccccc2[C@](Cc2ccccc2I)(C(=O)NCC(F)(F)F)[C@H](c2ccc(CO)cc2)N1Cc1ccccc1 | 0.535 | 0.489 | 0.43 | -0.441 | -1.67 | -0.0706 | -0.0813 (inactive) | -0.332 | -0.645 | 1.1 (inactive)
O=C1O[C@H](c2ccccc2)[C@H](c2ccccc2)N2[C@H]1[C@@H](C(=O)N1CCCCCCC1)[C@]1(C(=O)Nc3ccccc31)[C@H]2c1ccc(O)cc1 | 0.416 | 0.759 | 0.757 | -1.81 | -2.71 | -1.65 | 0.123 (inactive) | -0.536 | 0.385 | -1.52 (inactive)
COc1ccc([Si](C)(C)[C@@H]2[C@@H](CCO)O[C@]3(C(=O)N(Cc4ccc(N5C(=O)c6ccccc6Oc6ccccc65)cc4)c4ccccc43)[C@H]2C)cc1 | -0.738 | -0.703 | -3.56 | -2.31 | -3.17 | -0.42 | 0.462 (inactive) | -1.06 | -1.68 | -1.47 (inactive)
COC(=O)c1ccc(OC)c(/C=C\CC(CCc2ccccc2)OC(=O)c2ccncc2)c1 (stereo not given) | -0.568 | 0.115 | -0.457 | -2.19 | -2.2 | -1.28 | -1.32 (inactive) | -0.745 | 0.256 | 2.06 (inactive)
COCC(=C=CC[C@@H](O)c1ccccc1OCCO)C[C@@H](O)c1ccccn1 | 0.0929 | 0.158 | -0.0698 | -0.591 | 0.211 | -0.95 | -0.99 (inactive) | 0.0537 | -0.952 | -0.709 (inactive)
CC1CC/C=C\[C@H]2OC34C=CCN(Cc5ccccc5)C(=O)[C@H]3N(CCO)C(=O)[C@@H]4C2C(=O)O1 (stereo not given in full) | -0.106 | 1.1 | 0.337 | 1.47 | -0.105 | 0.0673 | 0.488 (inactive) | -0.657 | 2.1 | -0.783 (inactive)

SMILES | z-score [1] | z-score [2] | z-score [3] | z-score [4] | z-score [5] | z-score [6] | z-score [7] | z-score [8] | z-score [9] | z-score [10]
COc1ccccc1CN1C(=O)c2ccccc2[C@](Cc2ccccc2I)(C(=O)NCCN2CCOCC2)[C@@H]1c1ccc(CO)cc1 | 0.0739 | 0.937 | 1.26 | -1.17 | -2.74 | 2.25 | 0.833 (inactive) | -0.673 | -0.454 | -1.83 (inactive)
CN(C)C(=O)[C@@]1(CCS(=O)(=O)c2ccccc2)N=C(c2ccc(OCCCO)cc2)O[C@H]1c1ccccc1CN=[N+]=[N-] | 1.29 | 0.828 | -0.294 | -0.582 | -0.314 | 0.548 | -0.264 (inactive) | -0.114 | -1.31 | 0.712 (inactive)
Cc1ccc(F)cc1S(=O)(=O)N[C@@H]1CCN(C(=O)c2ccc(OC(C)C)cc2)C1 | 0.0926 | -1.39 | -0.471 | 0.0842 | -0.705 | -0.14 | -0.0993 (inactive) | -0.276 | -0.497 | -0.216 (inactive)
COc1ccc([Si](C)(C)[C@@H]2[C@@H](CC(=O)N3Cc4ccccc4C[C@H]3CO)O[C@]3(C(=O)N(Cc4cccc(N5CCCCC5=O)c4)c4ccccc43)[C@H]2C)cc1 | -0.824 | 1.85 | -1.27 | -1.55 | -3.36 | -0.157 | 0.472 (inactive) | -0.901 | -0.398 | -2.68 (inactive)
CCCC[C@@H](O)C1=C(COc2ccccc2)Cn2c(=O)n(-c3ccccc3)c(=O)n2[C@H]1CO | 0.753 | 0.409 | -0.0994 | 0.356 | -1.02 | -0.368 | 0.334 (inactive) | 0.42 | 0.277 | -0.515 (inactive)
C=CCNC(=O)[C@@H]1[C@H]2C(=O)O[C@H](c3ccccc3)[C@H](c3ccccc3)N2[C@H](c2ccc(O)cc2)[C@@]12C(=O)Nc1ccc(C#CCCO)cc12 | 0.47 | 0.79 | -0.168 | -0.21 | -0.719 | -0.931 | -0.296 (inactive) | -0.456 | -0.388 | 1.01 (inactive)
Cc1ccc(S[C@]2(C(=O)O)CC(=O)N(C3CCCCC3)[C@@H]2c2ccc(CO)cc2)cc1 | -0.0959 | -0.753 | 0.952 | -0.634 | 0.761 | 0.318 | 0.144 (inactive) | -0.148 | -0.776 | -0.345 (inactive)
CC(C)CCC[C@@H](C)[C@H]1CC[C@@]2(C)C3=C(CC[C@]12C)[C@@]1(C)CC[C@H](OC(=O)c2ccc(N)cc2)C(C)(C)C1CC3 (stereo not given in full) | 1.22 | 0.187 | 1.06 | -0.169 | 0.814 | 0.703 | 0.335 (inactive) | -0.064 | -0.0494 | -0.16 (inactive)
CN1C(=O)C2C=CC(C(O)c3cccc4ccccc34)N(NC(=O)OC(C)(C)C)C2C1=O (stereo not given) | -0.927 | -0.0679 | -0.559 | -0.248 | -1.49 | -2.24 | -0.532 (inactive) | 0.219 | 0.437 | -0.195 (inactive)
CCC[C@@H]1C[C@@]1(CCC)[C@@H](NC(=O)c1ccco1)c1ccc(Cl)cc1 | -1.03 | -0.741 | -1.06 | -1.6 | -4.31 | -1.62 | -0.00207 (inactive) | -0.736 | -2.07 | -1.91 (inactive)
OCCCC1=CC(c2cccs2)N(Cc2cccc(OC(F)(F)F)c2)CC1 (stereo not given) | -0.686 | -0.777 | -1.13 | -3.3 | -3.79 | -1.24 | -1.13 (inactive) | -0.733 | 0.478 | 0.397 (inactive)
OCc1ccc(-c2cc[n+](Cc3cccc(OC(F)(F)F)c3)cc2)cc1 | -1.19 | 0.983 | -0.52 | 0.47 | -0.483 | -0.628 | 0.296 (inactive) | -0.672 | -0.704 | -0.395 (inactive)
COCCCNC(=O)[C@]1(Cc2ccccc2)N=C(c2ccc(OCCCO)cc2)O[C@@H]1c1ccccc1N=[N+]=[N-] | -1.8 | 1.77 | -1.47 | -1.78 | -4.29 | 1.29 | 0.235 (inactive) | -1.1 | -1.73 | -1.09 (inactive)
C=CCOC(=O)[C@H]1[C@@H]2C(=O)O[C@@H](c3ccccc3)[C@@H](c3ccccc3)N2[C@@H](c2ccc(OCCOC(=O)[C@H]3C[C@H]4C(=O)N[C@@H](CCCCN(C)C)C(=O)N4[C@H]3c3ccc(O)cc3)cc2)[C@]12C(=O)Nc1ccccc12 | -0.514 | 1.04 | -0.434 | -1.54 | -0.0817 | -1.63 | 0.665 (inactive) | -0.838 | -0.391 | 0.232 (inactive)
COC(=O)C(CC#Cc1ccc2c(c1)[C@]1(C(=O)N2)[C@H](C(=O)N2CCc3cc(OC)c(OC)cc3C2)[C@H]2C(=O)O[C@H](c3ccccc3)[C@H](c3ccccc3)N2[C@@H]1c1ccc(O)cc1)C(=O)OC | -0.703 | 1.08 | 0.613 | -0.993 | -3.27 | -1.81 | 0.604 (inactive) | -0.606 | 0.567 | -0.216 (inactive)
